In PubChem BioAssay (NCATS):
Where “and” joins values, the source holds several entries; their conditions need not be identical. Equal entries are not always repeated. Results filed as inconclusive are left out. Calls of active or inactive are those of the source. The call rests on the fitted dose curve; in most records, active means well fitted inhibition curve with a large enough effect; inconclusive means small, poorly fitted or top-dose-only effect; inactive means flat fitted curve, though single readings scatter.

test system: HEK293; test: Cytotoxic Profiling of Annotated Libraries Using Quantitative High-Throughput Screening (AID 1296008); conditions: Five cell lines viability, CellTiter-Glo ATP luminescence, 48-72 h; max response: stronger effect = lower value; further: nearly all actives have a fitted effect of over 60% in size
Method in brief: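 Cells exposed to compounds for 48 or 72 hr at 37 degrees Celsius. Viability read as ATP-coupled luminescence with CellTiter-Glo after 10 min at room temperature.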
On the % scale 0 is the no-effect control and ±100 the full control effect; potency means the concentration at half of the fitted maximal effect.

Q: For `N=C1SC(=Cc2ccc(-c3ccc4c(c3)C(=O)NC4=O)o2)C(=O)N1c1ccc(Br)cc1`, which max response is on record?
A: The max response was 1.89% (inactive).

Q: Which Potency does the source give for `Cc1[nH]c(C=C2C(=O)Nc3ccc(S(=O)(=O)N(C)c4cccc(Cl)c4)cc32)c(C)c1C(=O)N1CCN(C)CC1` here?
A: The Potency was 5.26 µM (active).

Q: Which Potency does the source give for `O=C(Nc1ccc(OC(F)(F)F)cc1)c1sccc1NCc1ccnc2ccccc12` here?
A: The Potency was 8.33 µM (active) and 20.6 µM (active).

Q: `C[C@@H](O[C@H]1OCCN(Cc2n[nH]c(=O)[nH]2)[C@@H]1c1ccc(F)cc1)c1cc(C(F)(F)F)cc(C(F)(F)F)c1` was tested. Which Potency did it give?
A: The Potency was 20.9 µM (active).

Q: For `Nc1ccn([C@@H]2O[C@H](CO)[C@@H](O)[C@H]2O)c(=O)n1`, which max response is on record?
A: The max response was -76.5% (inactive).

Q: With `CCc1cc(-c2n[nH]c(C)c2-c2ccc3c(c2)OCCO3)c(O)cc1O` as the molecule, how does the Potency read?
A: Its Potency is 11.8 µM (active).

Q: How did the Potency turn out when `COc1cc2nc(-c3cc(F)ccc3O)nc(N[C@@H]3CNC[C@@H]3C(C)(C)O)c2cc1OC` was run?
A: Its Potency is 14.8 µM (active).

Q: How did the Potency turn out when `CC(C)(O)CC(=O)NCCn1ccc2ncnc(Nc3ccc(Oc4cccc(C(F)(F)F)c4)c(Cl)c3)c21` was run?
A: The Potency was 16.6 µM (active).

Q: With `O=S(=O)(NCCNCC=Cc1ccc(Br)cc1)c1cccc2cnccc12` as the molecule, how does the Potency read?
A: Its Potency is 7.43 µM (active).
